The subject of assay [1] is Zika virus NS2B-NS3 protease (linked construct). The assay can be described thus: Primary screen NINDS Rhodamine qHTS for Zika virus inhibitors (AID 1347160). Note: nearly all actives have a fitted effect of over 55% in size. Note: potency is the fitted concentration of half-maximal effect. In a few lines: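 Kinetic fluorescence (Ex 480 nm, Em 540 nm) over 15 min with 1.5 microM Rhodamine110 peptide and 25 nM linked protease.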
The nature of assay [2]: OV-SAHO Cancer Cell Toxicity qHTS against the NCATS CANVASS Library (AID 1347348). Note: nearly all actives have a fitted effect of over 55% in size. Note: potency is the fitted concentration of half-maximal effect. In a few lines: (§1)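 In this cytotoxicity screen, 1000 cells per well rested 4 hours, then received compound (11 concentrations) for a 72-hour incubation; an ATP-dependent luminescent signal (CellTiter-Glo) was the endpoint.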
Assay [3] can be described thus: G06 Cancer Cell Toxicity qHTS against the NCATS CANVASS Library (AID 1347368). Note: nearly all actives have a fitted effect of over 60% in size. Note: potency is the fitted concentration of half-maximal effect. Put shortly:
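Dog G06 glioma line, 500 cells/well; cpds pin-transferred, 11-pt; 72 hr, 37C/5% CO2; CellTiterGlo luminescence (ATP) endpoint.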

Assay [4] in a line: OV-KATE Cancer Cell Toxicity qHTS against the NCATS CANVASS Library (AID 1347345). Put shortly: as §1
Assay [5] is described as follows: UWB1.289 Cancer Cell Toxicity qHTS against the NCATS CANVASS Library (AID 1347347). Note: nearly all actives have a fitted effect of over 60% in size. Note: potency is the fitted concentration of half-maximal effect. In a few lines: as §1
A short description of assay [6]: Panc-1005 Cancer Cell Toxicity qHTS against the NCATS CANVASS Library (AID 1347349). Note: nearly all actives have a fitted effect of over 60% in size. Note: potency is the fitted concentration of half-maximal effect. In a few lines:
as §1

Assay [7] can be described thus: SW1088 Cancer Cell Toxicity qHTS against the NCATS CANVASS Library (AID 1347350). Note: nearly all actives have a fitted effect of over 75% in size. Note: potency is the fitted concentration of half-maximal effect. Put shortly: as §1
A short description of assay [8]: COV-362 Cancer Cell Toxicity qHTS against the NCATS CANVASS Library (AID 1347352). Note: potency is the fitted concentration of half-maximal effect. In a few lines: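 Luminescent ATP read-out (CellTiter-Glo, 15min at room temperature) measures survival after cells face an 11-point compound series for 72 hours at 37 degrees C/5% CO2.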
Assay [9] in a line: qHTS for Antimalaria activity screened against the NCATS CANVASS Library (AID 1347380). Note: nearly all actives have a fitted effect of over 40% in size. Note: potency is the fitted concentration of half-maximal effect. Put shortly: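 Dd2 strain, infected erythrocytes 2.5% Hct final / 0.3% parasitemia. 11-pt qHTS titration, 72 h, 37C, 5% O2, 5% CO2. Lysis buffer + SYBR Green, 18 h, fluorescence 485/535 nm.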

Each structure is given as a SMILES string. Inconclusive results are not listed. Unmarked numbers belong to inactive results. Activity calls are given as the source filed them. Calls come from the whole dose curve; as a rule, active = well fitted curve in the direction sought with a large enough effect; inconclusive = small, poorly fitted or top-dose-only effect, or another doubt; inactive = no such curve, though single readings can be large; an effect the other way counts as inactive or inconclusive. Starred links: 1 amine or outer side, 2 acyl side, 3 side chain; linkers in the order of their positions; H or OH if unused. Positions of bridges follow the written chain, without caps; N, C: chain ends. Non-standard residues stand in square brackets, D forms with d. Residues, ends and D or L forms follow the SMILES beside them. ξ: configuration not given here. *: point of attachment. X3 = C[C@@H](Oc1ccc([C@H](N[*:1])C(=O)[*:2])cc1)[C@]1(/C=C\C(=O)[*:3])CO1; d(aIle) = CC[C@H](C)[C@@H](N)C(=O)O; X2 = CC(C)[C@@H](O)C(C)C(=O)*; ξNMeF = CNC(Cc1ccccc1)C(=O)O; ξT = CC(O)C(N)C(=O)O; ξS = NC(CO)C(=O)O

We go through 16 compounds from PubChem BioAssay (NCATS).

As for `CC[C@@H]1CN2CCc3c([nH]c4cccc(OC)c34)[C@@H]2C[C@@H]1/C(=C\OC)C(=O)OC`, the Potency result in [1] is “inactive”. Further, the Potency in assay [2] was 14.9 µM (active); in [3], 23.5 µM (active).

Consider `C=CC(C)(C)[C@@]12C[C@H]3C(=O)N/C(=C\c4cnc[nH]4)C(=O)N3[C@@H]1Nc1ccccc12`, for which the Potency result in assay [4], in assay [5], in assay [2], in [6], in assay [7] and in [8] was “inactive” throughout. In addition, the Potency result in assay [3] and in [9] was “inactive” throughout.

As to `C/C(=C\[C@H](C)C(=O)C[C@H](O)CC1CC(=O)NC(=O)C1)[C@@H]1OC(=O)/C=C/CC/C=C/C=C/[C@@H]1C`, the Potency was 44 µM (active) in assay [1]; 0.118 µM (active) in [5]; 0.118 µM (active) in assay [2]; 0.0668 µM (active) in assay [6]; 0.0526 µM (active) in [3]; 0.941 µM (active) in [9].

For `C[N+](C)(C)CCc1c[nH]c2ccccc12`, the Potency entry in assay [4], in [5], in assay [2], in assay [6], in assay [7] and in assay [8] was “inactive” in each case. Also, the Potency entry in [3] was “inactive”.

Regarding `C[C@]12CC(O)C3[C@@H](CC[C@@H]4C[C@@H](O)CC[C@]34CO)[C@@]1(O)CC[C@@H]2C1=CC(=O)OC1` (some centres undefined), the Potency in assay [5] was 4.2 µM (active); in [8] it was 7.47 µM (active); in assay [3], 4.18 µM (active). Moreover, the Potency result in [9] is “inactive”.

Take `CCCC[C@@H]1CC[C@H]2CCCC(CCCO)N12` (some centres undefined): the Potency entry in assay [4], in [2], in assay [6], in assay [7], in assay [8] and in [3] was “inactive” each time. For the same compound, the Potency in [9] is 0.0106 µM (active).

Turning to `c1ccc2nc3c(cc2c1)[nH]c1ccccc13`, the Potency result in [4], in assay [5], in assay [7], in assay [8] and in [9] was “inactive” each time.

With `CO[C@@H](/C=C/CC/C=C/C(=O)O)[C@@H](O)[C@H](C)/C=C(\C)[C@H](O)[C@H](C)C(=O)CCCC1CC(=O)NC(=O)C1`, the Potency entry in assay [4], in assay [5], in assay [2], in assay [6], in assay [7] and in assay [8] was “inactive” in each case. Besides, in assay [3], the Potency entry was “inactive”.

As for `CC[C@H](C)[C@H]1NC(=O)[C@@H](NC(=O)C(C)[C@H](O)C(C)C)[C@@H](C)OC(=O)C2COC(=O)CNC(=O)/C=C\[C@]3(CO3)[C@@H](C)Oc3ccc(cc3)[C@H](NC1=O)C(=O)N(C)C(Cc1ccccc1)C(=O)NC(C(C)O)C(=O)N2` (some centres undefined) (X2-T[d(aIle)][X3][ξNMeF][ξT][ξS]; ester 1-C; linker 3-6 via G), the Potency result in assay [4], in assay [2], in [6], in [7] and in assay [8] was “inactive” throughout.

For the compound `C=C(C)[C@H]1C(=O)c2c3c(cc4c5c(n1c24)[C@@]1(C)[C@@H](CC[C@H]2[C@](C)(/C=C/C=C(\C)C(=O)O)[C@@H](O)CC[C@@]21C)C5)C1=CC(C)(C)OC(C)(C)[C@H]1[C@@H]3O`, the Potency in assay [1] is 2.2 µM (active); in assay [5], 11.8 µM (active); in [2], 11.8 µM (active); in assay [6] it was 8.41 µM (active); in [7], 5.95 µM (active); in assay [8], 21.1 µM (active). The Potency in assay [9] is 7.47 µM (active).

Take `CC(C)CC1C(=O)O[C@H](C(C)C)C(=O)N(C)C(CC(C)C)C(=O)O[C@@H](C(C)C)C(=O)N(C)C(CC(C)C)C(=O)O[C@H](C(C)C)C(=O)N(C)C(CC(C)C)C(=O)O[C@@H](C(C)C)C(=O)N1C` (some centres undefined): the Potency in assay [1] was 4.4 µM (active); in assay [2], 5.94 µM (active); in [6], 6.68 µM (active); in assay [7], 5.95 µM (active); in assay [9], 0.747 µM (active).

As for `C[C@]12CC(O)C3[C@@H](CCC4C[C@@H](O)CC[C@@]43CO)[C@@]1(O)CC[C@@H]2C1=CC(=O)OC1` (some centres undefined), the figures for the Potency in assay [1], in assay [5] and in [3] were 44 µM (active), 13.3 µM (active) and 13.2 µM (active), respectively. Besides, the Potency entry in assay [7] and in assay [9] was “inactive” in each case.

On to `C/C=C1/CN2C3CC1C1=CCC(=O)N4c5ccccc5[C@@]3(C[C@@H]2C2=C[C@H]3C5CC6N(CC[C@@]67c6ccccc6N(C2=O)[C@@H]37)C/C5=C/C)[C@H]14` (some centres undefined), for which the Potency in assay [1] was 31.1 µM (active); in assay [6] it was 14.9 µM (active); in assay [7], 14.9 µM (active); in assay [3], 20.9 µM (active); in assay [9], 1.33 µM (active). Besides, the Potency entry in assay [4] is “inactive”.

For the compound `C1=C2CCCN[C@H]2C2CC1[C@H]1CCCCN1C2` (some centres undefined), the Potency entry in assay [4], in [5], in [2], in assay [6], in assay [7] and in assay [8] was “inactive” in each case. In addition, the Potency entry in assay [9] is “inactive”.

Take `CC[C@@H]1CN2CCC3(Nc4cccc(OC)c4C3=O)[C@@H]2C[C@@H]1/C(=C\OC)C(=O)OC` (some centres undefined): the Potency result in [1], in assay [4], in assay [6], in assay [7], in assay [8] and in assay [3] was “inactive” in each case.

Regarding `C=C[C@]12C=CCN3CC[C@@]4(c5ccccc5NC(=O)[C@@H]4C1)[C@@H]32`, the Potency result in [4], in assay [5], in assay [2], in assay [6], in assay [7] and in [8] was “inactive” each time.
